RORgamma inh = inhibitors of mouse ROR gamma transcriptional activity. P51450. Drosophila S2 Gal4-RORgamma UAS-luciferase reporter, 20 h. Potency, µM (doses to about 53.6 µM), for the others: at the top dose activity change, negative = inhibition, hits mostly inhibitors. actives 5.4% (n = 310,000); further: potency means the concentration at half of the fitted maximal effect; nearly all actives have a fitted effect of over 60% in size
Target sequence (P51450 whole entry, looked up, the tested form may be a part): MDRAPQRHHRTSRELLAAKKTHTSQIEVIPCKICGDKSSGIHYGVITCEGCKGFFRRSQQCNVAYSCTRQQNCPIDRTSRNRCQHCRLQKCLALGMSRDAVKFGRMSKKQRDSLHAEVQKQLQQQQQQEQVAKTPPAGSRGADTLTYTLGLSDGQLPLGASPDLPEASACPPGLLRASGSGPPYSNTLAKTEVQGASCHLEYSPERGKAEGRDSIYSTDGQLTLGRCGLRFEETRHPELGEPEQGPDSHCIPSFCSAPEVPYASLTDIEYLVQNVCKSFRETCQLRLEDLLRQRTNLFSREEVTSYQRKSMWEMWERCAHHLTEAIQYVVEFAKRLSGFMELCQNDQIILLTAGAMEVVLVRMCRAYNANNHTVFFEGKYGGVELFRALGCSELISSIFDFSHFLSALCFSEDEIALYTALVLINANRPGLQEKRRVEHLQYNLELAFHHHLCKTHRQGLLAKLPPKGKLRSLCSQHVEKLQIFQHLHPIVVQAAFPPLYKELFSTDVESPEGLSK
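Compounds are pin-transferred onto Drosophila Schneider cells expressing a copper-inducible Gal4–ROR gamma transactivation domain fusion. After 1 hr, copper sulfate is added to 700 uM final; luciferase is read 20 hr later.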
IL1B secr inh = inhibitors of inflammasome signaling (IL-1 beta secretion) | THP-1 LPS/ATP IL-1B secretion, AlphaLISA, 16 h; active compounds read low | actives 4.7% (n = 360,000) | activity change, % at 57.5 µM; in the data active means activity change below about -50%; inconclusive means mostly about -30% to -49%
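THP-1 cells pretreated 1 hr with compounds (up to 57.5 uM final), then stimulated with LPS (250 ng/mL final) plus ATP (1.25 mM final); secreted IL-1B measured by AlphaLISA after 16 hr, decreased signal indicating inhibition.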
VP16 counter = inhibits Gal4-VP16 luciferase reporter, ROR gamma counter-screen; Drosophila S2 Gal4-VP16 UAS-luciferase, luminescence, 20 h; Potency, µM (titrated, usually from 53.6 µM), for the others: at the highest dose activity, negative = inhibition, hits mostly inhibitors; actives 3.5% (n = 310,000);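 further: Gal4-VP16 expression switched on by copper sulfate through the metallothionein promoter; potency means the concentration at half of the fitted maximal effect; nearly all actives have a fitted effect of over 50% in size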
DT40 TDP1 CPT = growth inhibition of DT40 Tdp1-/-;hTDP1 cells with camptothecin (screen for TDP1 inhibitors). chicken DT40 Tdp1-/-;hTDP1 cells + 20 nM CPT, ATP luminescence, 48 h. Potency, µM (doses to about 46.2 µM), without a hit: at the top dose activity change, negative = growth inhibition, usual class: inhibitors. actives 12% (n = 420,000); further: potency means the concentration at half of the fitted maximal effect; nearly all actives have a fitted effect of over 55% in size
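Chicken DT40 Tdp1-/- cells complemented with human TDP1, 400 cells/well, exposed to compounds plus 20 nM camptothecin for at least 48 h at 37 C; viability read as ATP content by CellTiter-Glo luminescence.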
TDP1 cell noCPT = qHTS for Inhibitors of human tyrosyl-DNA phosphodiesterase 1 (TDP1): qHTS in cells in absence of CPT; DT40 Tdp1-/- hTDP1 cells, no CPT, ATP luminescence, 48 h; actives 15% (n = 420,000); Potency, µM (titrated, usually from 46.2 µM), inactives show at the top dose activity change, negative = growth inhibition, most hits filed as inhibitors; AID 686978, 2013; further: potency means the concentration at half of the fitted maximal effect; nearly all actives have a fitted effect of over 55% in size
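Luminescent ATP content (CellTiter-Glo) served as the growth readout. Knockout chicken DT40 cells expressing human TDP1 were exposed to compounds without camptothecin for a minimum 48 hr at 37 °C.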
ELG1 DNA repair = inhibitors of ELG1-dependent DNA repair in HEK293T cells; HEK293T ELG1-luciferase reporter, luminescence, 16 h; DNA damage induced by 5-fluorouridine; Potency, µM (titrated, usually from 46.1 µM), for the others: at the highest dose activity change, negative = inhibition, hits mostly inhibitors; actives 2.3% (n = 330,000); further: potency means the concentration at half of the fitted maximal effect; nearly all actives have a fitted effect of over 55% in size
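Overnight (16 hr) co-exposure of 2,000 cells/well to 5-fluorouridine and compound at 37 °C preceded detection. Luciferase was quantified via ONE-Glo luminescence; loss of signal denotes inhibition.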
The depositor's hits bear a star; i = inactive; ? = inconclusive; nt = no result given; [ ] = dose if it differs, or a comment. In the library only some 21% were active in any assay of this set; here they are far more common. Unless noted, the call rests on the fitted dose curve; in most records, active means well fitted curve in the direction sought with a large enough effect; inconclusive means small, poorly fitted or top-dose-only effect, or another doubt; inactive means no such curve, though single readings can be large; an effect the other way counts as inactive or inconclusive. On the % scale 0 is the no-effect control and ±100 the full control effect.

SMILES	RORgamma inh	IL1B secr inh	VP16 counter	DT40 TDP1 CPT	TDP1 cell noCPT	ELG1 DNA repair
O=C(CCNc1ccc(F)c(Cl)c1)c1ccco1	?	-101.2*	?	3.66µM*	6.51µM*	-1.7%
COc1ccc(-c2sc3ccccc3c2/C=C/c2ccc(OC)c(OC)c2)cc1	nt	-5.9	nt	-21.1%	-16.4%	11.5%
O=[N+]([O-])c1ccc(N=Nc2ccc(O)c3ccccc23)cc1	nt	-76.2*	nt	14.6µM*	2.59µM*	nt
COc1cccc(/C=N/n2c(N)nc3ccccc32)c1OC	?	-68.3*	?	-26.0%	-24.4%	?
CCOC(=O)c1oc2ccc(OC)cc2c1NC(=O)CN1CCN(C)CC1	5.6%	-18.6	-6.3%	1.4%	-19.1%	?
C[C@H](C(=O)NCc1ccccc1)C(=O)c1ccccc1	1.3%	-12.0	-3.9%	14.7%	14.6%	3.2%
COc1ccc(-c2c(-c3ccccc3OC)sc3ccccc23)cc1OC	3.4%	-3.4	3.0%	?	4.3%	10.9%
Cc1ccc(S(=O)(=O)Oc2cccc(N3C(=O)C4CC=CCC4C3=O)c2)cc1 (stereo unspecified)	31.6%	17.1	-4.2%	16.4µM*	?	-10.4%
O=C(c1ccco1)N1CCN(C(=O)c2cc(-c3ccccc3)nc3ccccc23)CC1	28.8%	0.0	11.5%	?	?	?
Cc1cccc(C)c1NC(=O)C(C1CC1)n1c(=O)c(-c2ccco2)nc2ccccc21 (stereo unspecified)	nt	-3.2	nt	?	?	nt
CCN(CC)S(=O)(=O)c1cc(NS(=O)(=O)c2ccccc2)ccc1C	-8.4%[10 µM]	16.0	0.2%	16.4µM*	-28.3%	-16.4%
CCN(CC)S(=O)(=O)c1cccc(C(=O)N/N=C/c2ccccc2OCC(=O)O)c1	11.1%	6.6	8.2%	-13.0%	-15.4%	0.1%
N#Cc1ccc(C(=O)Nc2nnc(-c3cccs3)o2)cc1	0.708µM*	34.1	1µM*	5.17µM*	7.31µM*	?
COc1ccc(-c2cnnc(N/N=C/c3ccc(O)c(OC)c3)n2)cc1	-10.9%	-27.5	-12.4%	5.17µM*	5.17µM*	20.6µM*
CCOc1ccc(S(=O)(=O)O)c2cccnc12	-18.9%	nt	-18.1%	-6.3%	-3.9%	nt
CC(C(=O)NC1CCCC1)n1c(C2CCCC2)nc2ccccc21 (stereo unspecified)	nt	-5.2	nt	-27.0%	-18.7%	nt
O=C(Nc1cccnc1)c1ccc(Cl)c(S(=O)(=O)N2CCOCC2)c1	29.8%	50.7	-4.4%	?	1.3%	?
COC(=O)[C@]12CCCCC=C1N(Cc1ccc3c(c1)OCO3)C(=O)[C@H](CC(=O)N1CCCCC1)C2	nt	-9.0	nt	?	?	nt
CCCCC(=O)NC(NC(=S)N1CCCCCC1)C(Cl)(Cl)Cl (stereo unspecified)	?	-5.0	-4.5%	13µM*	13µM*	-5.3%
C/C(=N\OCC(=O)N/N=C/c1ccccc1)c1cccs1	22.2%	-9.2	8.5%	-12.1%	4.6%	-11.8%
O=C(CN1CC[n+]2c(-c3cccs3)csc21)c1ccc(-c2ccccc2)cc1	5.3%	-88.7*	-22.7%	9.2µM*	8.2µM*	?
Cc1noc(C)c1CSCC(=O)Nc1nc2ccc(S(C)(=O)=O)cc2s1	nt	17.6	nt	?	-17.7%	0.3%
CCOC(=O)c1cc2c(=O)n3ccccc3nc2n(CCOC)c1=NC(=O)c1cc2ccccc2o1	nt	nt	nt	-18.2%	-2.0%	nt
Cc1cc(C(=O)Nc2cnc3ccccc3c2)ccc1[N+](=O)[O-]	20.0%	24.2	5.7%	6.2%	-1.7%	?
O=C(CCN1CCCCC1)c1ccccc1	7.4%	-3.7	-0.3%	11.2µM*	12.6µM*	19.1%
SMILES	RORgamma inh	IL1B secr inh	VP16 counter	DT40 TDP1 CPT	TDP1 cell noCPT	ELG1 DNA repair
CCOc1ccc(NC2=C(OC)C(=O)c3ccccc3C2=O)cc1	-3.1%	-83.3*	-25.2%	20.6µM*	?	24.1%
CCN(CC)C(=O)CSCc1cnn(-c2ccccc2)c1-n1cccc1	31.9%	-21.2	-1.4%	?	16.4µM*	?
O=C(CCCCCCCC(=O)N1CCCCCC1)N1CCCCCC1	nt	0.2	nt	23.1µM*	?	nt
C=CCc1cc(Cl)ccc1OCCCNC(C)CC (stereo unspecified)	-2.0%	0.0	-2.2%	16.4µM*	14.6µM*	-11.3%
CS(=O)(=O)N1CCC2(CC1)CN(C(=O)Nc1ccccc1)C2	2.5%	nt	-0.3%	4.8%	-6.4%	nt
Cc1ccc(Sc2c([N+](=O)[O-])c(=O)n(C)c3ccccc23)cc1	11.2µM*	2.9	7.08µM*	14.6µM*	13µM*	4.5%
Cc1c2cnn(CC(=O)N3CCN(c4ccc(F)cc4)CC3)c(=O)c2c(C)n1Cc1ccccc1F	nt	nt	nt	20.6µM*	18.4µM*	nt
COc1ccc(NC(=O)c2ccc3c(c2)sc2nc(-c4ccc(OC)cc4)cn23)cc1	nt	nt	nt	-5.5%	-4.3%	nt
CCOc1ccccc1CN1CCCC(CNC(=O)Cc2ccc(OC)cc2)C1 (stereo unspecified)	-2.0%	-1.1	-0.8%	-9.4%	-0.1%	?
Cc1cc(=O)n2[nH]c(-c3ccc(F)cc3)cc2n1	-29.7%	-4.6	-8.4%	?	13µM*	?

Bioassay records: PubChem BioAssay, National Center for Advancing Translational Sciences (NCATS)
